Results from the OligoGym collection.

target: ZNF599; experiment: pooled miR-30 sensor sort-seq; sequence = guide strand; settings: shRNA
Note: reference of the scale not given here.

Row | Sequence | sensor-assay potency score (higher = more potent)
1 | TATGGGTCCTCTTATGTCGGAT | -0.578
2 | TTCCACATTCTCTACAAACATA | -1.71
3 | TTGCACATTCTTTGCACTCCAA | -0.563
4 | TTGTGGAGTGACTCGTTCCTGT | -0.347
5 | AATCTCTTGAGGATCTCTGTGC | -0.218
6 | TTAGCTTTTCCTCATCTCTAGC | -0.541
7 | TTCTCTACAAACATAGGGCTTC | 0.194
8 | TTATTTTAAAATATGCTTGAGA | -0.0715
9 | TGAATCTTTAATATAATTCTTT | -0.316
10 | TTGAGAGTCACACTCATGGAGA | -0.714
11 | TAAATGCATGTTAACCACCAGG | -1.03

target: ZNF609; experiment: as above; settings: shRNA

Row | Sequence | sensor-assay potency score (higher = more potent)
12 | TTTCTGTCCAGAACAGTGGGTT | 0.109
13 | TGAAACTGTAGATCTTGTCGGC | 0.618
14 | TATTGGATCCATCTCTGCCTGT | -0.575
15 | TTGACTTTCTTTAGCAGGCGAC | -0.497
16 | TTGGAGAATAGTAACTCTCAAA | -1.39
17 | TTTGTGAGACAGATGCACCGTT | 0.735
18 | TTGACATCCTCAGAAGTGCTGC | 0.188
19 | TATCGTGGGAGACTTGCTCTTG | -0.437
20 | TTGCAGTCACTACTTGTGCTTT | -0.589
21 | TAAACATATGTCCACATCCGGG | -1.36
22 | TCTTTTTCCATACACTTCCTTT | -0.591
23 | TGATTTGACACTGTCTACCTTG | 0.639

target: ZNF630; experiment: as above; settings: shRNA

Row | Sequence | sensor-assay potency score (higher = more potent)
24 | TTGGACACTCAAAACACTCATA | -0.509
25 | TTCCATACTTAGTACATTCATA | -0.904
26 | TTGCTTATGACTGAGAACTTTT | -0.853
27 | TAGAATGAGATGTGACTTCAGG | -0.186
28 | TAAGTCTGAATTAGACTTCAAG | -0.977
29 | TAATTAGATGTGACTTCTGGGA | -0.376
30 | TTTCACATTGACTATCTCCATA | -0.895
31 | TTCTTTCTTGCATAGCTCCTGT | 0.0285
32 | ACACATACTACAAACATTGGGT | -0.0412
33 | TATAATTAGATGTGACTTCTGG | 0.548
34 | ATACTTAGTACATTCATAGGGT | 0.067
35 | TTATAATTTAGTAAGTCTGAAT | -1.16

target: ZNF653; experiment: as above; settings: shRNA

Row | Sequence | sensor-assay potency score (higher = more potent)
36 | TGACATGTCGCTGCCGTCCAGC | -1.21
37 | TTGGATAAATAGAACTTCTTGC | -0.368
38 | TTGGCGTCGCTCCAGCCGCTGC | -1.56
